# According to PubChem BioAssay (NCATS):
# Inconclusive results are not listed. Where a call stands in place of a potency, no number is given. The source made the active and inactive calls. The call rests on the fitted dose curve; in most records, active means well fitted curve in the direction sought with a large enough effect; inconclusive means small, poorly fitted or top-dose-only effect, or another doubt; inactive means no such curve, though single readings can be large; an effect the other way counts as inactive or inconclusive.
# Key:
# [1] = qHTS assay for measurement of the activity of small molecule inhibitors on Zika virus induced Caspase-3 activity in human iPSC derived neural progenitor cells (hNPCs) (AID 1224857); further: nearly all actives have a fitted effect of over 65% in size
# How it was run: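 Human iPSC-derived neural progenitor cells pretreated 1 hr with compounds, then infected with Zika virus (2 FFU/cell) for 6 hours at 37 C. Caspase-3/7 measured by Caspase-Glo luminescence; % inhibition calculated from induction scaled to uninfected (0%) and infected (100%) wells.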
# [2] = qHTS assay for measurement of the activity of small molecule inhibitors on Zika virus induced Caspase-3 activity in human astrocytoma cells (AID 1224859)
# How it was run: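 SNB-19 astrocytoma cells, 250/well, pretreated 1 h with compounds, then Zika virus at 2 FFU/cell for 6 h at 37 C; Caspase-Glo 3/7 luminescence after 30 min; percent inhibition normalised to uninfected and infected controls.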
# [3] = qHTS assay to identify small molecule inhibitors of chordoma cells - UCH-1 (AID 1259355); further: nearly all actives have a fitted effect of over 55% in size; further: potency means the concentration at half of the fitted maximal effect; series mostly up to about 46 µM
# How it was run: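 Seed 800 cells per well; incubate overnight at 37 C, 5% CO2. Add test compounds (15 concentrations), then the auranofin–topoisomerase-agent combination. Incubate 48hr, add CellTiter-Glo, wait 30min, read luminescence.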
Structure (SMILES),outcome [1],outcome [2],Potency [3]
C[N+](C)(C)CCCCCCCCCC[N+](C)(C)C,inactive,inactive,inactive
NC(=Nc1ccccc1)Nc1ccccc1,inactive,–,–
Cc1ccc(/C(=C\CN2CCCC2)c2ccccn2)cc1,inactive,inactive,inactive
CC(C)(C)NCC(O)c1cc(O)cc(O)c1 (stereo not drawn),inactive,inactive,inactive
Nc1c2c(nc3ccccc13)CCCC2O (stereo not drawn),inactive,inactive,inactive
NC(=O)N1c2ccccc2C=Cc2ccccc21,inactive,–,–
C[C@]12C=CC(=O)C=C1CC[C@H]1[C@@H]3C[C@@H](O)[C@](O)(C(=O)CO)[C@@]3(C)C[C@H](O)[C@@]12F,inactive,inactive,–
OCCN1CCN(CCCN2c3ccccc3C=Cc3ccccc32)CC1,inactive,inactive,inactive
CCc1c(C)[nH]c2c1C(=O)C(CN1CCOCC1)CC2 (stereo not drawn),inactive,inactive,–
COc1cc(Cc2cnc(N)nc2N)cc(OC)c1OC,inactive,inactive,inactive
CCN(CC)CC(=O)Nc1c(C)cccc1C,inactive,inactive,inactive
CCCCOCCOCCOCc1cc2c(cc1CCC)OCO2,inactive,inactive,inactive
NC(N)=NC(=O)Cc1c(Cl)cccc1Cl,inactive,inactive,inactive
OCCN1CCN(CC/C=C2/c3ccccc3Sc3ccc(C(F)(F)F)cc32)CC1,inactive,inactive,inactive
CC(C)NCC(O)c1cc(O)cc(O)c1 (stereo not drawn),inactive,inactive,inactive
Cc1scc2c1N(C(=O)CN1CCN(C)CC1)c1ccccc1NC2=O,inactive,inactive,inactive
COc1cc(C(=O)OCCCN2CCCN(CCCOC(=O)c3cc(OC)c(OC)c(OC)c3)CC2)cc(OC)c1OC,inactive,inactive,–
O=C(O)CP(=O)(O)O,inactive,inactive,inactive
CC(=O)Oc1cc(C(C)C)c(OCCN(C)C)cc1C,inactive,inactive,–
Cc1ccc(=O)n(-c2ccccc2)c1,inactive,inactive,inactive
CCCCCN(CCCCC)C(=O)C(CCC(=O)O)NC(=O)c1ccc(Cl)c(Cl)c1 (stereo not drawn),inactive,inactive,inactive

Structure (SMILES),outcome [1],outcome [2],Potency [3]
C[C@@H](O)[C@H]1C(=O)N2C(C(=O)O)=C(SCCN=CN)C[C@H]12,inactive,inactive,inactive
CCN(Cc1ccncc1)C(=O)C(CO)c1ccccc1 (stereo not drawn),inactive,inactive,–
O=c1[nH]c(=O)n([C@H]2C[C@H](O)[C@@H](CO)O2)cc1Br,inactive,inactive,inactive
CCCCNC(=O)NS(=O)(=O)c1ccc(C)cc1,inactive,inactive,inactive
CCNC(=O)N1CCN(CCCC(c2ccc(F)cc2)c2ccc(F)cc2)CC1,inactive,inactive,inactive
CN1C(=O)CC[C@H]1c1cccnc1,inactive,inactive,inactive
Cc1ccc(Cl)c(Nc2ccccc2C(=O)O)c1Cl,inactive,inactive,inactive
COc1ccc2c(c1OC)C(=O)O[C@@H]2[C@H]1c2c(cc3c(c2OC)OCO3)CCN1C,inactive,inactive,inactive
COc1ccc([C@@H]2Sc3ccccc3N(CCN(C)C)C(=O)[C@@H]2OC(C)=O)cc1,inactive,inactive,inactive
CC(C)(C)c1ccc(C(=O)CCCN2CCC(OC(c3ccccc3)c3ccccc3)CC2)cc1,inactive,inactive,15.8 µM (active)
CCCN(CCC)CCc1cccc2c1CC(=O)N2,inactive,inactive,–
O=C(O)CN(CCN(CC(=O)O)CC(=O)O)CCN(CC(=O)O)CC(=O)O,inactive,inactive,inactive
O=C(CCCN1CCC(O)(c2cccc(C(F)(F)F)c2)CC1)c1ccc(F)cc1,inactive,inactive,inactive
COC(=O)C1=C(C)NC(C)=C(C(=O)OC(C)(C)CN(C)CCC(c2ccccc2)c2ccccc2)C1c1cccc([N+](=O)[O-])c1 (stereo not drawn),inactive,inactive,inactive
COc1ccc(CN(CCN(C)C)c2ccccn2)cc1,inactive,inactive,inactive
COc1ccc(CCN(C)CCCC(C#N)(c2cc(OC)c(OC)c(OC)c2)C(C)C)cc1OC (stereo not drawn),inactive,inactive,inactive
CCCN1C[C@H](CSC)C[C@@H]2c3cccc4[nH]cc(c34)C[C@H]21,inactive,inactive,inactive
Nc1nc(N)c2nc(-c3ccccc3)c(N)nc2n1,inactive,inactive,inactive
CC(C)NNC(=O)c1ccncc1,inactive,inactive,inactive
CN(C)CC[C@@H](c1ccc(Br)cc1)c1ccccn1,inactive,inactive,inactive
